Results published in PubChem BioAssay (NCATS).
Results filed as inconclusive are left out. Unless noted, the call rests on the fitted dose curve; in most records, active means well fitted curve in either direction with a large enough effect (not every such curve was filed as active); inconclusive means small, poorly fitted or top-dose-only effect, or another doubt; inactive means flat fitted curve, though single readings scatter.

Experiments:
[1] = AP1 Signaling Pathway (AID 357); settings: ME-180 AP-1-bla reporter, EGF-induced, beta-lactamase ratio, 5 h; at 17.2 µM (top of the series) unless noted;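 further: ME-180 reporter cells stimulated with EGF at its EC50 level; on the % scale 0 is the no-effect control and ±100 the full control effect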
Procedure, shortened: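 Read-out was the 460nm/530nm emission ratio (excitation 405nm) after CCF4 loading for 2.5 hours at room temperature. Cells carried an AP-1-driven beta-lactamase reporter, were stimulated with EC50 EGF plus compound for 5 hours, and AC50 values came from titrations.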

[2] = NFAT Signaling Pathway (AID 444); settings: Jurkat NFAT-bla M1, carbachol, beta-lactamase ratio, 5 h; at 17.2 µM (top of the series) unless noted;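 further: carbachol stimulus at about its EC50 of 1 µM final; on the % scale 0 is the no-effect control and ±100 the full control effect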
Procedure, shortened: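 Jurkat cells with NFAT-driven β-lactamase reporter and co-expressed M1 receptor, stimulated with carbachol (final 1 uM, ~EC50), compound titration, 5 h at 37 °C. CCF4 loaded 1 h at RT; 460/530 nm ratio gave %activity and AC50.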

[3] = Stat Signaling Pathway (AID 446); settings: ME-180 SIE beta-lactamase reporter, IL-6 stimulated, 5 h; at 17.2 µM (top of the series) unless noted;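 further: ME-180 cervical cancer cells given 40 pM IL-6 alongside compound; SIE-controlled beta-lactamase reporter measured as 460/530 nm FRET emission ratio; on the % scale 0 is the no-effect control and ±100 the full control effect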
Procedure, shortened: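 Reporter line: ME-180 cervical carcinoma, SIE-beta-lactamase. Treatment: compound with 40 pM IL-6, 5 hrs, 37 C, in low-serum OPTI-MEM with 10 mM HEPES pH 7.3. Detection: 460/530 nm fluorescence.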

[4] = molecular target: Glucocorticoid receptor (Homo sapiens) (UniProt P04150); test: GR-GFP Redistribution (AID 450;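 active means compounds whose dose series gives a full or clear partial fitted curve of increased nuclear translocation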; further: potency means the concentration at half of the fitted maximal effect)
Sequence of Glucocorticoid receptor (Homo sapiens) (P04150 whole entry, looked up): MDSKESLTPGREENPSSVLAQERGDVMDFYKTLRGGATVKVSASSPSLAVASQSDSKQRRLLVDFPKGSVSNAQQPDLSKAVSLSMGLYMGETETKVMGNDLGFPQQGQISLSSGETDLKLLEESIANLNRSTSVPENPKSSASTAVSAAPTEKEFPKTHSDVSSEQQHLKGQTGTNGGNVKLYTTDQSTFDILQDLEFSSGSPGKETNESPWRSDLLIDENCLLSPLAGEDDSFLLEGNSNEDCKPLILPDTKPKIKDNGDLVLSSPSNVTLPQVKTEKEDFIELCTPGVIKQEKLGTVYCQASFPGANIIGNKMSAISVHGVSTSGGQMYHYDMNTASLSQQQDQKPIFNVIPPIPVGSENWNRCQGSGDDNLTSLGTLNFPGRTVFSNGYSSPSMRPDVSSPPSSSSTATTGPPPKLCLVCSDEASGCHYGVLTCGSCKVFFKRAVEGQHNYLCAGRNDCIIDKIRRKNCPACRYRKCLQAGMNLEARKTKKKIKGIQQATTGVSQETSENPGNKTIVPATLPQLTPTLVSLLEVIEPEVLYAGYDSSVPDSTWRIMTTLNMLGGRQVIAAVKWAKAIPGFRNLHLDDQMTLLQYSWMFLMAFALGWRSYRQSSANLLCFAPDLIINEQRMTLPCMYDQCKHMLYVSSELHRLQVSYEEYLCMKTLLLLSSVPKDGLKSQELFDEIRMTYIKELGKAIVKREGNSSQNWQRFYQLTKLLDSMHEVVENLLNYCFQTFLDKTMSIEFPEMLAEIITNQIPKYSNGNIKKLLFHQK

COc1ccc2nc(SCC(=O)O)nc(C)c2c1
inactive: activity change, negative = inhibition [1] 5.08% | activity change, negative = inhibition [2] 7.89% | activity, negative = inhibition [3] 3.73% | Potency [4] > 20.6 µM

CC(=O)C1=C(O)C(=O)N(c2ccc(Br)cn2)C1c1ccccc1F (stereo not drawn)
inactive: activity change, negative = inhibition [1] -1.6% | activity change, negative = inhibition [2] 1.82% | activity, negative = inhibition [3] -16.8% | Potency [4] > 20.6 µM

Cc1cc(C)nc(NC2=NCC(=O)N2c2cccc(Cl)c2)n1
inactive: activity change, negative = inhibition [1] 3.62% | activity change, negative = inhibition [2] -0.714% | activity, negative = inhibition [3] 0.214% | Potency [4] > 20.6 µM

CCCc1nc2n[nH]c(N)c2c2c1CCCC2
inactive: activity change, negative = inhibition [1] 6.52% | activity change, negative = inhibition [2] -0.387% | activity, negative = inhibition [3] 12.6% | Potency [4] > 20.6 µM

Cc1ccc(C(=O)C2=C(O)C(=O)N(c3ncccn3)C2c2ccc(Cl)cc2)o1 (stereo not drawn)
inactive: activity change, negative = inhibition [1] -14% | activity change, negative = inhibition [2] 23% | activity, negative = inhibition [3] -10.8% | Potency [4] > 20.6 µM

COC(=O)C1=C(C)N=C2SC(C)C(=O)N2C1c1cccc(F)c1 (stereo not drawn)
inactive: activity change, negative = inhibition [1] -23.7% | activity change, negative = inhibition [2] -3.19% | activity, negative = inhibition [3] -1.23% | Potency [4] > 20.6 µM

Cc1cccc(C)c1OCC(O)CNS(=O)(=O)c1ccccc1C(=O)N1CCOCC1 (stereo not drawn)
inactive: activity change, negative = inhibition [1] -8.76% | activity change, negative = inhibition [2] 9% | activity, negative = inhibition [3] 3.91% | Potency [4] > 20.6 µM

CCc1nc2n[nH]c(N)c2c2c1CSC(C)(C)C2
inactive: activity change, negative = inhibition [1] 1.67% | activity change, negative = inhibition [2] 14.6% | activity, negative = inhibition [3] -13.2% | Potency [4] > 20.6 µM

CCOC(=O)c1[nH]c2ccc(Br)cc2c1NC(=O)CCN1CCN(C(=O)OCC)CC1
inactive: activity change, negative = inhibition [1] -25% | activity change, negative = inhibition [2] -25.7% | activity, negative = inhibition [3] -26.2% | Potency [4] > 20.6 µM

O=C(NCC(F)(F)F)Nc1nnc(C(F)(F)F)s1
inactive: activity change, negative = inhibition [1] -9.88% | activity change, negative = inhibition [2] -2.8% | activity, negative = inhibition [3] -4.37% | Potency [4] > 20.6 µM

O=C(NCc1cccnc1)NC(C(F)(F)F)C(F)(F)F
inactive: activity change, negative = inhibition [1] 12.5% | activity change, negative = inhibition [2] 2.52% | activity, negative = inhibition [3] 8.58% | Potency [4] > 20.6 µM

CCC(=O)Nc1ccc(-c2nnc(SCC(=O)NCC3CCCO3)n2C)cc1 (stereo not drawn)
inactive: activity change, negative = inhibition [1] -2.29% | activity change, negative = inhibition [2] -1.98% | activity, negative = inhibition [3] 1.52% | Potency [4] > 20.6 µM

O=C(O)CC(SCc1ccc(C(=O)O)o1)C(=O)O (stereo not drawn)
inactive: activity change, negative = inhibition [1] 7.18% | activity change, negative = inhibition [2] -1.8% | activity, negative = inhibition [3] 0.837% | Potency [4] > 20.6 µM

O=C(O)C1CSCN1S(=O)(=O)c1cccc2nsnc12 (stereo not drawn)
inactive: activity change, negative = inhibition [1] 1.17% | activity change, negative = inhibition [2] 4.31% | activity, negative = inhibition [3] -1.2% | Potency [4] > 20.6 µM

CC1(C)Nc2ccc(O)cc2-c2c1ssc2=S
inactive: activity change, negative = inhibition [1] -3.5% | activity change, negative = inhibition [2] 19.6% | activity, negative = inhibition [3] -16.8% | Potency [4] > 20.6 µM

CCc1cc(=O)oc2cc(C)c(CN3CCCC(C)C3)c(O)c12 (stereo not drawn)
inactive: activity change, negative = inhibition [1] 1.74% | activity change, negative = inhibition [2] -12.2% | activity, negative = inhibition [3] -15.7% | Potency [4] > 20.6 µM

Nc1c(C(=O)NCc2ccco2)sc2nc(N3CCOCC3)c3c(c12)CCCC3
inactive: activity change, negative = inhibition [1] -27.5% | activity change, negative = inhibition [2] 16.8% | activity, negative = inhibition [3] -13.4% | Potency [4] > 20.6 µM

Cc1nc(Nc2ncc3c(n2)CC(C)(C)CC3=O)nc2ccccc12
inactive: activity change, negative = inhibition [1] -5.98% | activity change, negative = inhibition [2] 10.6% | activity, negative = inhibition [3] -25% | Potency [4] > 20.6 µM

CCOC(=O)c1c(C)[nH]c(/C(C)=N/O)c1C
inactive: activity change, negative = inhibition [1] -4.81% | activity change, negative = inhibition [2] 3.09% | activity, negative = inhibition [3] -8.45% | Potency [4] > 20.6 µM

CN1C(=O)N(c2ccccc2)C(Nc2nncs2)C1(C)C (stereo not drawn)
inactive: activity change, negative = inhibition [1] 2.23% | activity change, negative = inhibition [2] -8.24% | activity, negative = inhibition [3] -1.47% | Potency [4] > 20.6 µM

OCCN=C(c1ccccc1)C12CN3CN(CN(C3)C1)C2
inactive: activity change, negative = inhibition [1] 6.77% | activity change, negative = inhibition [2] -21.4% | activity, negative = inhibition [3] 3.31% | Potency [4] > 20.6 µM

O=C(C/C(=N/O)c1ccccc1O)C(F)F
inactive: activity change, negative = inhibition [1] 15.8% | activity change, negative = inhibition [2] 0.0588% | activity, negative = inhibition [3] 3.52% | Potency [4] > 20.6 µM

CNC(=O)CCn1nc(-c2ccccc2)c2ccccc2c1=O
inactive: activity change, negative = inhibition [1] 5.34% | activity change, negative = inhibition [2] -2.43% | activity, negative = inhibition [3] 1.15% | Potency [4] > 20.6 µM

CC1(C)C/C(=C(/C#N)C(N)=O)CCO1
inactive: activity change, negative = inhibition [1] -0.694% | activity change, negative = inhibition [2] 2.44% | activity, negative = inhibition [3] 4.37% | Potency [4] > 20.6 µM

Cc1cccc(-c2nc(C#N)c(NC3CCCCC3)o2)c1
inactive: activity change, negative = inhibition [1] -27.9% | activity change, negative = inhibition [2] -26.6% | activity, negative = inhibition [3] -7.27% | Potency [4] > 20.6 µM

CCOC(=O)c1cnn2c1[nH]c(=O)c1ccccc12
inactive: activity change, negative = inhibition [1] -8.34% | activity change, negative = inhibition [2] 9.32% | activity, negative = inhibition [3] 9.94% | Potency [4] > 20.6 µM

COc1ccc(N2CC(=O)N(c3ccc(OC)c(OC)c3)CC2=O)cc1OC
inactive: activity change, negative = inhibition [1] 22.8% | activity change, negative = inhibition [2] 5.84% | activity, negative = inhibition [3] 1.83% | Potency [4] > 20.6 µM

O=S(=O)(NCc1cccnc1)c1cccc2nsnc12
inactive: activity change, negative = inhibition [1] 6.05% | activity change, negative = inhibition [2] -11.1% | activity, negative = inhibition [3] 4.09% | Potency [4] > 20.6 µM

COc1cc(C2C(C#N)=C(N)Oc3cc(C)n(CCN4CCOCC4)c(=O)c32)cc(OC)c1OC (stereo not drawn)
inactive: activity change, negative = inhibition [1] 10.6% | activity change, negative = inhibition [2] 6.98% | activity, negative = inhibition [3] -2.02% | Potency [4] > 20.6 µM

COc1ccc(CC(=O)n2c(CC#N)nc3ccccc32)cc1OC
inactive: activity change, negative = inhibition [1] -7.74% | activity change, negative = inhibition [2] 10.4% | activity, negative = inhibition [3] -5.7% | Potency [4] > 20.6 µM

O=C1C2CC=C(Cl)CC2C(=O)N1CNc1ccccn1 (stereo not drawn)
inactive: activity change, negative = inhibition [1] -0.589% | activity change, negative = inhibition [2] -12.9% | activity, negative = inhibition [3] 7.34% | Potency [4] > 20.6 µM

CN(C)/C=C1\N=C(c2cccs2)OC1=O
inactive: activity change, negative = inhibition [1] 4.03% | activity change, negative = inhibition [2] 6.03% | activity, negative = inhibition [3] 13.9% | Potency [4] > 20.6 µM

C[N+]1(CCNC(=O)/C=N/O)CCCCC1
inactive: activity change, negative = inhibition [1] 7.1% | activity change, negative = inhibition [2] -12.9% | activity, negative = inhibition [3] 5.42% | Potency [4] > 20.6 µM

CCOC(=O)c1cnc(SC2CC(=O)N(c3cccc(OC)c3)C2=O)nc1N (stereo not drawn)
inactive: activity change, negative = inhibition [1] -16% | activity change, negative = inhibition [2] -6.66% | activity, negative = inhibition [3] -12.1% | Potency [4] > 20.6 µM

CCOC(=O)c1c(NC(=O)CN2CCOCC2)sc2c1CC(C)(C)OC2
inactive: activity change, negative = inhibition [1] -15.6% | activity change, negative = inhibition [2] 12.7% | activity, negative = inhibition [3] -6.32% | Potency [4] > 20.6 µM

Brc1ccc2c(c1)CNc1c(ncnc1N1CCOCC1)O2
inactive: activity change, negative = inhibition [1] -1.29% | activity change, negative = inhibition [2] -6.94% | activity, negative = inhibition [3] -3.65% | Potency [4] > 20.6 µM

CCOC(=O)/C(C#N)=C1/SC(CCO)C(=O)N1c1ccccc1 (stereo not drawn)
inactive: activity change, negative = inhibition [1] -6.66% | activity change, negative = inhibition [2] 2.53% | activity, negative = inhibition [3] -3.36% | Potency [4] > 20.6 µM
